In PubChem BioAssay (NCI):
About 83,000 compounds went through this panel and 20% of them were active in at least one assay; those are over-represented in the sample as a whole.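 Interpretation: 100, growth as untreated; towards 0, rising growth inhibition; 0, no net growth; 0 to -100, cell death. Compounds scoring below 10 were considered active.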 The source made the active and inactive calls.

Legend:
Test in all cases: NCI-60 one-dose screen, 48 h (100 = growth as untreated, 0 = no growth, -100 = all killed)
Conditions in all cases: 10 µM unless noted
SK-MEL-2 melanoma = system: SK-MEL-2 melanoma
EKVX NSCLC = system: EKVX NSCLC
SN12C renal = system: SN12C renal
UO-31 renal = system: UO-31 renal
TK-10 renal = system: TK-10 renal
ACHN renal = system: ACHN renal
CAKI-1 renal = system: CAKI-1 renal
A498 renal = system: A498 renal
CCRF-CEM leukemia = system: CCRF-CEM leukemia
MOLT-4 leukemia = system: MOLT-4 leukemia
RPMI-8226 leukemia = system: RPMI-8226 leukemia
OVCAR-8 ovarian = system: OVCAR-8 ovarian
OVCAR-5 ovarian = system: OVCAR-5 ovarian
OVCAR-4 ovarian = system: OVCAR-4 ovarian
SK-OV-3 ovarian = system: SK-OV-3 ovarian
IGROV1 ovarian = system: IGROV1 ovarian
OVCAR-3 ovarian = system: OVCAR-3 ovarian
HS 578T breast = system: HS 578T breast
NCI/ADR-RES ovarian = system: NCI/ADR-RES ovarian
SR leukemia = system: SR leukemia

Measured: growth

CN1CCN(Cc2ccc(NC(=O)c3cncc(C#Cc4cnc(N)c5ccc(C#N)cc45)c3)cc2C(F)(F)F)CC1
active: SK-MEL-2 melanoma -62% | SN12C renal -81.1% | UO-31 renal -78.4% | TK-10 renal -2.47% | ACHN renal -92.5% | CAKI-1 renal -51.5% | A498 renal -29.8% | CCRF-CEM leukemia 3.96% | MOLT-4 leukemia 2.26% | RPMI-8226 leukemia -25.3% | OVCAR-8 ovarian -68.4% | OVCAR-5 ovarian -79.6% | OVCAR-4 ovarian -56.8% | SK-OV-3 ovarian -4.83% | IGROV1 ovarian -64.1% | OVCAR-3 ovarian 3.19% | HS 578T breast -32.1% | NCI/ADR-RES ovarian -13.6%
inactive: EKVX NSCLC 43.4%

O=C(CNc1ncco1)Nc1ccc(S(=O)(=O)c2ccc(NC(=O)CNc3ncco3)cc2)cc1
inactive: EKVX NSCLC 50.4% | UO-31 renal 41.1% | TK-10 renal 54.4% | ACHN renal 30.5% | A498 renal 100% | OVCAR-5 ovarian 28.5% | OVCAR-4 ovarian 17.5% | SK-OV-3 ovarian 76.1% | OVCAR-3 ovarian 104%
active: SK-MEL-2 melanoma -6.97% | SN12C renal 8.32% | CAKI-1 renal -51.6% | CCRF-CEM leukemia 0.572% | MOLT-4 leukemia 5.92% | SR leukemia -0.678% | OVCAR-8 ovarian -80.7% | IGROV1 ovarian -10.3% | HS 578T breast -4.97% | NCI/ADR-RES ovarian -12.5%

O=C(/C=C/c1ccc([N+](=O)[O-])cc1)c1cccc(Nc2nc(Nc3ccccc3)nc(Nc3ccccc3)n2)c1
inactive: SK-MEL-2 melanoma 37.5% | EKVX NSCLC 65.1% | SN12C renal 89.1% | UO-31 renal 38.9% | TK-10 renal 66.3% | ACHN renal 80% | CAKI-1 renal 72.5% | A498 renal 70% | CCRF-CEM leukemia 46.2% | MOLT-4 leukemia 46.4% | SR leukemia 55.8% | OVCAR-8 ovarian 70.5% | OVCAR-5 ovarian 74.7% | OVCAR-4 ovarian 79.8% | SK-OV-3 ovarian 81% | IGROV1 ovarian 52% | OVCAR-3 ovarian 72.6% | HS 578T breast 70.2% | NCI/ADR-RES ovarian 67.9%

NC(=O)[C@@H]1Cc2ccccc2CN1C(=O)c1ccc2c(c1)Cc1ccccc1-2
inactive: SK-MEL-2 melanoma 92.8% | EKVX NSCLC 83.1% | SN12C renal 92.4% | UO-31 renal 61.3% | TK-10 renal 93.4% | ACHN renal 90.5% | CAKI-1 renal 80.9% | A498 renal 89.2% | CCRF-CEM leukemia 81.9% | MOLT-4 leukemia 71.1% | SR leukemia 92.6% | OVCAR-8 ovarian 75.1% | OVCAR-5 ovarian 98.8% | OVCAR-4 ovarian 84.9% | SK-OV-3 ovarian 108% | IGROV1 ovarian 90.2% | OVCAR-3 ovarian 85.7% | HS 578T breast 93.8% | NCI/ADR-RES ovarian 62.8%

COc1ccc(C2CC(=O)Oc3c(OC)c4c(c(OC)c32)OCO4)cc1 (configuration not stated)
inactive: SK-MEL-2 melanoma 101% | EKVX NSCLC 101% | SN12C renal 98% | UO-31 renal 84.7% | TK-10 renal 96.4% | ACHN renal 103% | CAKI-1 renal 96.8% | A498 renal 88.7% | CCRF-CEM leukemia 88.9% | MOLT-4 leukemia 96.3% | RPMI-8226 leukemia 89.4% | OVCAR-8 ovarian 98.2% | OVCAR-5 ovarian 92.2% | OVCAR-4 ovarian 106% | SK-OV-3 ovarian 92% | IGROV1 ovarian 92.7% | OVCAR-3 ovarian 109% | HS 578T breast 93.7% | NCI/ADR-RES ovarian 92.4%

CNC1=C([N+](=O)[O-])C(c2ccc(OC)cc2)C(C#N)=C(c2ccc[nH]2)O1 (configuration not stated)
inactive: SK-MEL-2 melanoma 108% | EKVX NSCLC 99.7% | SN12C renal 97.1% | UO-31 renal 89.3% | TK-10 renal 117% | ACHN renal 105% | CAKI-1 renal 92.6% | A498 renal 96.8% | CCRF-CEM leukemia 43.1% | MOLT-4 leukemia 108% | SR leukemia 98.2% | OVCAR-8 ovarian 99.8% | OVCAR-5 ovarian 109% | OVCAR-4 ovarian 92.8% | SK-OV-3 ovarian 102% | IGROV1 ovarian 104% | OVCAR-3 ovarian 107% | HS 578T breast 98.1% | NCI/ADR-RES ovarian 110%

CCCCN(CCC#N)C(N)=O
inactive: SK-MEL-2 melanoma 104% | EKVX NSCLC 101% | SN12C renal 106% | UO-31 renal 98.4% | TK-10 renal 98.9% | ACHN renal 97.7% | CAKI-1 renal 82.7% | A498 renal 89.6% | CCRF-CEM leukemia 96.7% | MOLT-4 leukemia 107% | RPMI-8226 leukemia 113% | OVCAR-8 ovarian 107% | OVCAR-5 ovarian 106% | OVCAR-4 ovarian 122% | SK-OV-3 ovarian 109% | IGROV1 ovarian 100% | OVCAR-3 ovarian 89.7% | HS 578T breast 105% | NCI/ADR-RES ovarian 109%

C=C(c1ccc(C(=O)O)c(F)c1)c1cc2c(cc1C)C(C)(C)C=CC2(C)C
inactive: SK-MEL-2 melanoma 87.1% | EKVX NSCLC 69.9% | SN12C renal 83.1% | UO-31 renal 81.4% | TK-10 renal 94.4% | ACHN renal 83.4% | CAKI-1 renal 81.7% | A498 renal 75.8% | CCRF-CEM leukemia 85.3% | SR leukemia 91.6% | RPMI-8226 leukemia 26.3% | OVCAR-8 ovarian 82.8% | OVCAR-5 ovarian 111% | OVCAR-4 ovarian 81.2% | SK-OV-3 ovarian 73% | IGROV1 ovarian 90.4% | OVCAR-3 ovarian 92.5% | HS 578T breast 61.9% | NCI/ADR-RES ovarian 83.1%
